Consider nine compounds from PubChem BioAssay (Tox21).

Assay [1] in a line: qHTS assay to test for compound auto fluorescence at 460 nm (blue) in HEK293 cell free culture (AID 720681). In a few lines: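 Blue fluorescence (Ex 405/Em 460 nm, triamterene-equivalent) was read immediately after pin transfer of compound or DMSO into medium (DMEM, 10% FBS) without cells.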
Background: In qHTS, concentration-response curves come from the screen itself.

The nature of assay [2]: qHTS assay to test for compound auto fluorescence at 535 nm (green) in HEK293 cell free culture (AID 720682). In a few lines: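 Compounds were pin-transferred into cell-free DMEM with 10% FBS, and green fluorescence was read at excitation 485 nm and emission 535 nm. Intensities were expressed as fluorescein-equivalent values.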
Assay [3] in a line: qHTS assay to test for compound auto fluorescence at 590 nm (red) in HEK293 cell free culture (AID 720683). In a few lines: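 Red-channel autofluorescence of compounds in culture medium (DMEM, 10% FBS), no cells, measured at 540/590 nm. Rose Bengal sodium is the reference fluorophore for equivalence.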
A short description of assay [4]: qHTS assay to test for compound auto fluorescence at 590 nm (red) in HepG2 cell free culture (AID 720684). A digest of the protocol: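 Steps: dispense MEM/10% FBS medium, no cells; pin compound or DMSO vehicle; read red channel, Ex/Em 540/590 nm. Output given as Rose Bengal sodium equivalents.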
Assay [5] in a line: qHTS assay to test for compound auto fluorescence at 460 nm (blue) in HepG2 cell free culture (AID 720685). In a few lines: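 Compound (23 nL) or DMSO pinned into cell-free MEM with 10% FBS; blue fluorescence read at 405/460 nm excitation/emission, expressed as auto-fluorescence equivalency to triamterene.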
Assay [6] can be described thus: qHTS assay to test for compound auto fluorescence at 535 nm (green) in HepG2 cell free culture (AID 720686).
Assay [7] deals with Glucocorticoid receptor (Homo sapiens) (UniProt P04150). The assay can be described thus: qHTS assay to identify small molecule agonists of the glucocorticoid receptor (GR) signaling pathway (AID 720691; active means well fitted activation curve with a large enough effect in the signal ratio in the repeat runs, not every such curve was filed as active; the % refers to the signal ratio). In a few lines:
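qHTS in GR-bla HeLa cells: 4 h settling at 37 C/5% CO2, 18 h compound incubation at 37 C, 2 h LiveBLAzer B/G FRET substrate at room temperature, fluorescence intensity measured.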

Assay [8] has the same target. Kind of assay: qHTS assay to identify small molecule antagonists of the glucocorticoid receptor (GR) signaling pathway (AID 720692; active means well fitted inhibition curve with a large enough effect in the signal ratio in the repeat runs, not every such curve was filed as active; the % refers to the signal ratio; further: potency means the concentration at half of the fitted maximal effect). In a few lines:
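Inhibition of glucocorticoid signalling is measured in HeLa cells with a GRE-controlled beta-lactamase reporter; cells are co-treated with compound and 5 nM dexamethasone (final) for 18 h before FRET substrate readout.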

Assay [9] is described as follows: qHTS assay to identify small molecule antagonists of the glucocorticoid receptor (GR) signaling pathway - cell viability counter screen (AID 720693). Further: nearly all actives have a fitted effect of over 55% in size.
The nature of assay [10]: qHTS assay for identifying genotoxic compounds that show differential cytotoxicity against isogenic chicken DT40 cell lines with known DNA damage response pathways - wild type cell line (AID 743012). Further: nearly all actives have a fitted effect of over 60% in size. Further: potency means the concentration at half of the fitted maximal effect. In a few lines: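 First, wild type DT40 cells were plated at 300 per well and equilibrated about 0.5 h at 37 C/5% CO2. Next, compounds in DMSO were added and exposure lasted 40 h. Finally, CellTiter-Glo was added for 30 min at room temperature and luminescence recorded.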

Assay [11] can be described thus: qHTS assay for identifying genotoxic compounds that show differential cytotoxicity against isogenic chicken DT40 cell lines with known DNA damage response pathways - Rad54/Ku70 mutant cell line (AID 743015). Further: nearly all actives have a fitted effect of over 60% in size. Further: potency means the concentration at half of the fitted maximal effect.
A short description of assay [12]: qHTS assay to identify small molecule antagonists of the androgen receptor (AR) signaling pathway - cell viability counter screen (AID 743033; further: nearly all actives have a fitted effect of over 45% in size).
Assay [13] concerns the target Androgen receptor (Homo sapiens) (UniProt P10275). Kind of assay: qHTS assay to identify small molecule agonists of the androgen receptor (AR) signaling pathway using the MDA cell line (AID 743040; further: nearly all actives have a fitted effect of over 20% in size). In a few lines:
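Cells plated, 5 h at 37C/0% CO2; compound or DMSO pinned; 16 h at 37C; ONE-Glo added; luminescence measured after 30 min at room temperature. Reporter line: MDA-kb2 with MMTV-luciferase responsive to AR and GR.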

Assay [14] is described as follows: qHTS assay to identify small molecule antagonists of the androgen receptor (AR) signaling pathway using the MDA cell line - cell viability counter screen (AID 743041; further: nearly all actives have a fitted effect of over 45% in size). A digest of the protocol:
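Cells were plated at 3,000 per well and left 5 h. Compounds in DMSO were then pinned in, followed by R1881. After 16 h at 37C, CellTiter-Fluor fluorescence gave viability.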

The nature of assay [15]: qHTS assay to identify small molecule antagonists of the thyroid receptor (TR) signaling pathway - cell viability counter screen (AID 743064). Further: nearly all actives have a fitted effect of over 50% in size. In a few lines:
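In-well cytotoxicity read by CellTiter-Fluor (30 min, 37 C) following 23.5 h exposure of GH3 cells bearing a TRE-luciferase sensor. Compounds were added alongside 1 nM (final) T3 to drive TR transactivation.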

The nature of assay [16]: qHTS assay to test for compound auto fluorescence at 460 nm (blue) in HepG2 cells (AID 720687). A digest of the protocol: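 Blue-channel autofluorescence (Ex/Em 405/460 nm, triamterene-equivalent) was measured after 1 hr compound exposure at 37 C, 5% CO2. Cells were HepG2, plated overnight at 37 C in MEM plus 10% FBS.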
Assay [17] can be described thus: qHTS assay for identifying genotoxic compounds that show differential cytotoxicity against isogenic chicken DT40 cell lines with known DNA damage response pathways - Rev3 mutant cell line (AID 743014). Further: nearly all actives have a fitted effect of over 55% in size. Further: potency means the concentration at half of the fitted maximal effect.
For assay [18], the target named is Androgen receptor (Homo sapiens) (UniProt P10275). The assay can be described thus: qHTS assay to identify small molecule antagonists of the androgen receptor (AR) signaling pathway (AID 743035; active means well fitted inhibition curve with a large enough effect in the signal ratio in the repeat runs, not every such curve was filed as active; the % refers to the signal ratio). In a few lines: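 Beta-lactamase FRET read (2 h RT incubation with LiveBLAzer B/G) following 16 h of compound plus R1881 treatment of AR-UAS-bla HEK293 cells, which had been pre-incubated 4 h at 37C.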

Assay [19] has the same target. Kind of assay: qHTS assay to identify small molecule agonists of the androgen receptor (AR) signaling pathway (AID 743036; active means well fitted activation curve with a large enough effect in the signal ratio in the repeat runs, with a control signal flat, not every such curve was filed as active; the % refers to the signal ratio). A digest of the protocol: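 Activation was read as beta-lactamase FRET signal from LiveBLAzer B/G substrate, added for 2 h at room temperature. Before that, GeneBLAzer AR-UAS-bla GripTite (HEK293) cells had 16 h compound exposure at 37C.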

Molecules are shown by their SMILES. Inconclusive results are not listed. Activity calls are given as the source filed them. Unless noted, the call rests on the fitted dose curve; in most records, active means well fitted curve in the direction sought with a large enough effect in the repeat runs; inconclusive means weak or mixed curves; inactive means no such curve, though single readings can be large; an effect the other way counts as inactive or inconclusive.

Chain of Androgen receptor (Homo sapiens) (P10275 whole entry, looked up): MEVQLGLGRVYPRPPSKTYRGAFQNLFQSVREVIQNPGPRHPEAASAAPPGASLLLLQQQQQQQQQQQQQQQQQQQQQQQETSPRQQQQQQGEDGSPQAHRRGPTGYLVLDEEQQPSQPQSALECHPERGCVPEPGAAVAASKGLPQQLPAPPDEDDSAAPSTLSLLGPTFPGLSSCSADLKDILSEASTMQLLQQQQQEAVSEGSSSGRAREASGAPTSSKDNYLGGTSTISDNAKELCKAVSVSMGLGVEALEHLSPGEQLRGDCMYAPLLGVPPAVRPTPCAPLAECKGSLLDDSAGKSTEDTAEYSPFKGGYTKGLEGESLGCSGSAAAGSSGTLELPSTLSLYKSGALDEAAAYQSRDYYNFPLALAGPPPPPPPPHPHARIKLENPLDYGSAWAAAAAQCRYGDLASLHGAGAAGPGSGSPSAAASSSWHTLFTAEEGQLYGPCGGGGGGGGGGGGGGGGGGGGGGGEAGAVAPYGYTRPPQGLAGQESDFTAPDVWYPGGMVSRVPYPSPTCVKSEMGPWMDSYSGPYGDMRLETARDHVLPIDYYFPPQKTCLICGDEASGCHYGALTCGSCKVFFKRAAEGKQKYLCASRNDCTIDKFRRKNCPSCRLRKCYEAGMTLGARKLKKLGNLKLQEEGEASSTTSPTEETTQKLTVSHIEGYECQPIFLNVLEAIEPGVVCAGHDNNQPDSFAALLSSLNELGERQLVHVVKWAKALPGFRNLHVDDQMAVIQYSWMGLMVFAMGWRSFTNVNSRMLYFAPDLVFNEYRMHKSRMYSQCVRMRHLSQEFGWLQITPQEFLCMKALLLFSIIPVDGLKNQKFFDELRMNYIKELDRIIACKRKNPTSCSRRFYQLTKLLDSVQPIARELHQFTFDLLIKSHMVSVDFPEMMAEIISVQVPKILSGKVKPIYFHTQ
Chain of Glucocorticoid receptor (Homo sapiens) (P04150 whole entry, looked up): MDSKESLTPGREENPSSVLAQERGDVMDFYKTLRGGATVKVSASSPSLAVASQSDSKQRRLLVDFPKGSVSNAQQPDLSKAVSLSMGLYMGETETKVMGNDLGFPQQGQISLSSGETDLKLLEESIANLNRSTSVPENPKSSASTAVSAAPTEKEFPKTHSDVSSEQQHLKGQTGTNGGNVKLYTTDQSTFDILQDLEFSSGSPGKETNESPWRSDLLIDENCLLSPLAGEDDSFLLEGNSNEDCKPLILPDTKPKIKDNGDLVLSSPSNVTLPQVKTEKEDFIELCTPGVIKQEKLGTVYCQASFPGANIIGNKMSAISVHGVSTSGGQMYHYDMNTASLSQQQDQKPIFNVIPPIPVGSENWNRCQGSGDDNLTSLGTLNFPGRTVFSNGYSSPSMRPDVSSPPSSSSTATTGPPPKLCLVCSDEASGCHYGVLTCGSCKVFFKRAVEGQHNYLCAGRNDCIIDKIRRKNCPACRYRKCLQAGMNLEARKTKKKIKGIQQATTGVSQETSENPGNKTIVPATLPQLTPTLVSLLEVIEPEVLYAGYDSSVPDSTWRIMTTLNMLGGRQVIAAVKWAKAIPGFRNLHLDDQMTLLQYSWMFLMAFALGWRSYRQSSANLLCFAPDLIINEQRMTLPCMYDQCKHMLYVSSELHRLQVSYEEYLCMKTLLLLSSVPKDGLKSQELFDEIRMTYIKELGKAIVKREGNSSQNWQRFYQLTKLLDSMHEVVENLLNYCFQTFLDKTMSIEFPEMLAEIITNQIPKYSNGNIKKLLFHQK

As for `CNC(=O)N(C)c1nc2ccccc2s1`, the result in assay [1], in [2], in [3], in [4], in assay [5] and in [6] was inactive. Moreover, the call in [7] was inactive. In addition, the Potency entry in assay [8], in assay [9], in assay [10], in assay [11], in [12] and in assay [13] was “inactive” each time. Also, the Potency entry in [14] and in assay [15] was “inactive” throughout.
Turning to `CCCSP(=S)(OCC)Oc1ccc(Cl)cc1Cl` (configuration not stated), the call in [1], in [2], in assay [3], in assay [4], in assay [5] and in assay [6] was inactive. Further, the call in assay [16] and in assay [7] was inactive. Also, the Potency result in [8], in assay [9], in [12], in [14] and in assay [15] was “inactive” in each case. Further, in assay [11], the Potency was 61.1 µM (active).
In the case of `CC(C)[N+](=O)[O-]`, the compound was called inactive in [1], in [2], in assay [3], in [4], in assay [5] and in assay [6]. Also, the result in [16] and in [7] was inactive. In addition, the Potency entry in [8], in assay [9], in assay [10], in assay [17], in assay [11] and in assay [12] was “inactive” in each case. In addition, the Potency entry in [14] and in assay [15] was “inactive” in each case.
Take `CNC(=O)Oc1ccc(N(C)C)c(C)c1`: the outcome in assay [1], in assay [2], in assay [3], in assay [4], in assay [5] and in [6] was inactive. The outcome in [16] and in assay [7] was inactive. The Potency result in [8], in [9], in assay [12] and in [15] was “inactive” each time. For the same compound, the Potency in assay [10] was 54.5 µM (active); in assay [17], 34.4 µM (active); in assay [11] it was 68.6 µM (active).
Consider `O=NN1CCCCC1`, for which the call in assay [1], in assay [2], in [3], in [4], in assay [5] and in assay [6] was inactive. Further, the outcome in assay [16], in assay [7] and in assay [19] was inactive. Further, the Potency entry in assay [10], in assay [17], in assay [11], in [12], in assay [18] and in assay [13] was “inactive” in each case. The Potency entry in assay [14] is “inactive”.
Consider `CCc1cc2c(s1)-n1c(C)nnc1CN=C2c1ccccc1Cl`, for which the outcome in assay [1], in assay [2], in [3], in assay [4], in [5] and in assay [6] was inactive. Also, the call in assay [16] and in [7] was inactive. Besides, the Potency in assay [8] is 19 µM (active). Further, the Potency result in [9], in assay [17], in assay [12], in assay [14] and in assay [15] was “inactive” each time.
Take `CCCSC(=O)N(CCC)CCC`: the compound was classed as inactive in [1], in [2], in [3], in assay [4], in [5] and in [6]. Also, the result in [16] and in assay [7] was inactive. Moreover, the Potency entry in assay [9], in assay [10], in assay [17], in assay [11], in assay [12] and in assay [15] was “inactive” in each case.
`CC(=O)CC(c1ccc(Cl)cc1)c1c(O)c2ccccc2oc1=O` (configuration not stated): the call in [1], in [2], in assay [3], in assay [4], in assay [5] and in assay [6] was inactive. In [7], the compound was called inactive. In addition, the Potency result in assay [8], in assay [9], in [10], in assay [17], in assay [11] and in assay [12] was “inactive” throughout. Besides, the Potency result in assay [14] and in [15] was “inactive” throughout.
Take `CCOC(=O)CP(=O)(OCC)OCC`: the compound was classed as inactive in assay [1], in assay [2], in [3], in assay [4], in assay [5] and in assay [6]. The outcome in assay [16] was inactive. Also, the Potency entry in assay [9], in assay [10], in assay [17], in assay [11], in assay [12] and in assay [14] was “inactive” in each case.
